A number with no mark means an inactive call. Results filed as inconclusive are left out. The source made the active and inactive calls. Unless noted, the call rests on the fitted dose curve.

Assay [1] is described as follows: Nuclear factor erythroid 2-related factor 2/antioxidant responsive element (Nrf2/ARE) small molecule agonists: qHTS cell viability counter screen in human keratinocytes (AID 1919968; active means well fitted curve in the direction sought with a large enough effect in the repeat runs; an effect the other way counts as inactive or inconclusive; further: nearly all actives have a fitted effect of over 55% in size; further: potency means the concentration at half of the fitted maximal effect). The essentials:
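CellTiter-Fluor fluorescence, read 1 h after reagent, gave viability in the same wells as the ARE-luciferase assay. KeratinoSens cells (1,500/well) had 23 h compound exposure at 37 C/5% CO2 following 5 h plating.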
A general note: In qHTS, concentration-response curves come from the screen itself.

Assay [2] is described as follows: Nuclear factor erythroid 2-related factor 2/antioxidant responsive element (Nrf2/ARE) small molecule agonists: luciferase reporter gene qHTS assay in human keratinocytes (AID 1919969). Further: nearly all actives have a fitted effect of over 35% in size. Further: potency means the concentration at half of the fitted maximal effect. A general note: A reporter such as luciferase makes a cellular process visible.
Assay [3] concerns the target KiSS-1 receptor (Homo sapiens) (UniProt Q969F8). Description: Human kisspeptin (KISS1R) small molecule agonists, calcium flux assay in KISS1R-HEK293 cells (AID 1920064; active means well fitted curve in the direction sought with a large enough effect in the repeat runs; an effect the other way counts as inactive or inconclusive). The essentials:
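Agonist mode: intracellular calcium rise tracked at 1 s intervals over 3 min (480/540 nm) immediately after compound addition to dye-loaded KISS1R-HEK293 stable cells. Each compound tested at 15 concentrations in triplicate.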
On the technique in general: Calcium assays in cells follow changes in intracellular calcium, usually with a dye or a luminescent sensor.

Assay [4] can be described thus: G protein-coupled receptor (GPCR) small molecule agonists, calcium flux assay: HEK293 wild type cell line counter screen (AID 1920065). A digest of the protocol:
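Calcium flux counter screen: compound added in agonist mode at 15 concentrations in triplicate to dye-loaded parental HEK293 cells. Fluorescence (480/540) read kinetically for 3 min; ATP served as positive control.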

Assay [5] is described as follows: p53 small molecule agonists, cell-based qHTS assay with human liver microsomes (AID 1963577). A digest of the protocol: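 In this qHTS, p53 response-element beta-lactamase cells receive test compound together with a microsome/NADPH activating system (0.5 mg/mL final each) and are incubated 16 h at 37 C before LiveBLAzer fluorescence detection.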
A short description of assay [6]: p53 small molecule agonists, cell-based qHTS assay with rat liver microsomes: qHTS cell viability counter screen (AID 1963580). Further: nearly all actives have a fitted effect of over 45% in size. A digest of the protocol: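 Cytotoxicity counter screen: intracellular ATP measured by CellTiter-Glo luminescence in the same wells as the beta-lactamase reporter read, on HCT-116 p53RE-bla cells exposed 16 h at 37 C to compounds with rat liver microsomes and NADPH, each 0.5 mg/mL final.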

Assay [7] is described as follows: p53 small molecule agonists, cell-based qHTS assay: qHTS cell viability counter screen (AID 1963581). Further: nearly all actives have a fitted effect of over 45% in size. A digest of the protocol:
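Counter screen read by CellTiter-Glo luminescence (ATP content, 30 min at room temperature), run in the same wells as the beta-lactamase reporter read. HCT-116 p53RE-bla cells saw compounds for 16 h at 37 C.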

Assay [8] is described as follows: cAMP Responsive Elements (CRE) small molecule agonists, cell-based qHTS assay (AID 1963590). The essentials:
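Agonist mode: compound added to CRE-bla HEK 293T cells (2,000/well, 18 h after plating) for 3 h at 37 C/5% CO2. Reporter activity detected via FRET beta-lactamase substrate, 2 h room-temperature loading.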

The nature of assay [9]: cAMP Responsive Elements (CRE) small molecule antagonists, cell-based qHTS assay (AID 1963591; active means well fitted inhibition curve with a large enough effect in the signal ratio in the repeat runs, not every such curve was filed as active; the % refers to the signal ratio). The essentials:
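Antagonist mode: compounds are added alongside the adenylyl cyclase activator NKH477 (0.25 uM final) to CRE-bla HEK293T cells for 3 h. LiveBLAzer FRET substrate, 2 h at room temperature, reports bla expression.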

Assay [10] has as its target Beta-2 adrenergic receptor (Homo sapiens) (UniProt P07550). As to the kind of experiment: Adrenergic beta2 receptor (ADRB2) small molecule antagonists, cell-based qHTS assay (AID 1963592). Further: series mostly up to about 92 µM; nearly all actives have a fitted effect of over 50% in size. A digest of the protocol:
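Assay format: CHO-ADRB2 cells, 18-20hr seeding at 37C/5% CO2, then compound plus 1nM isoproterenol agonist mix for 0.5hr RT. Homogeneous time-resolved fluorescence cAMP detection after 1hr, expressed as 665/615 nm ratio.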

In assay [11] the target is D(2) dopamine receptor (Homo sapiens) (UniProt P14416). Description: Dopamine D2 receptor (DRD2) small molecule agonists, cell-based qHTS assay (AID 1963594). Further: nearly all actives have a fitted effect of over 35% in size. The essentials: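 HEK293 cells stably expressing human DRD2, pre-treated with PDE inhibitor Ro20-1724 (0.1 mM final) and compound 10 min at room temperature, then stimulated with NKH477 (200nM […]) for 30 min. cAMP read by HTRF (665/620 nm).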

The target is the same in assay [12]. As to the kind of experiment: Dopamine D2 receptor (DRD2) small molecule antagonists, cell-based qHTS assay (AID 1963595; active means well fitted inhibition curve with a large enough effect in the signal ratio in the repeat runs, with a control signal flat; the % refers to the signal ratio). A digest of the protocol:
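Readout: HTRF cAMP, cAMP-d2 competing with cellular cAMP for anti-cAMP cryptate, read after 1 h. Cells: DRD2-HEK293. Conditions: 0.1 mM Ro20-1724, 12 nM quinpirole, 200 nM NKH477, 30 min RT.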

The nature of assay [13]: p53 small molecule agonists, cell-based qHTS assay with rat liver microsomes (AID 1963578). The essentials:
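Agonist mode in p53RE-bla reporter cells, with compounds co-incubated 16 h at 37 C alongside 0.5 mg/mL rat liver microsomes and 0.5 mg/mL NADPH (final), followed by a 2 h LiveBLAzer detection step.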

A short description of assay [14]: p53 small molecule agonists, cell-based qHTS assay with human liver microsomes: qHTS cell viability counter screen (AID 1963579). Further: nearly all actives have a fitted effect of over 45% in size. The essentials: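 Metabolically activated exposure: compounds, human liver microsomes and NADPH (0.5 mg/mL final apiece) were added to p53RE-bla cells seeded 5 h earlier, left 16 h at 37 C, and then assessed for viability by CellTiter-Glo luminescence.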

Assay [15] addresses 5-hydroxytryptamine receptor 2A (Homo sapiens) (UniProt P28223). As to the kind of experiment: 5-hydroxytryptamine receptor 2A (HTR2A) small molecule antagonists, cell-based qHTS assay (AID 1963586). Further: nearly all actives have a fitted effect of over 45% in size. The essentials: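 CHO cells stably expressing human HTR2A were plated for 18 h at 37 C, then loaded with calcium dye for 1 h. Compounds were preincubated 5 min at room temperature before DOI (4 nM solution) was added. Kinetic fluorescence was read for 3 min.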

The target is the same in assay [16]. As to the kind of experiment: 5-hydroxytryptamine receptor 2A (HTR2A) small molecule agonists, cell-based qHTS assay (AID 1963587). Further: nearly all actives have a fitted effect of over 30% in size. Further: potency means the concentration at half of the fitted maximal effect. A digest of the protocol:
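CHO cells stably expressing human HTR2A, plated 18 h, loaded with calcium dye 1 h at 37 C. Agonist mode: compounds added and intracellular calcium fluorescence recorded kinetically for 2 min at 1 sec intervals.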

Assay [17] has as its target Muscarinic acetylcholine receptor M1 (Homo sapiens) (UniProt P11229). As to the kind of experiment: Cholinergic receptor muscarinic 1 (CHRM1) small molecule antagonists, cell-based qHTS assay (AID 1963588). Further: nearly all actives have a fitted effect of over 40% in size. A digest of the protocol:
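Compounds were tested at 15 concentrations in three independent runs. Dye-loaded CHRM1-CHO cells were exposed 5 min at room temperature before stimulation by acetylcholine added at 50nM. Intracellular calcium was read kinetically on FDSS for 3 min.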

For assay [18] the target is unchanged. Description: Cholinergic receptor muscarinic 1 (CHRM1) small molecule agonists, cell-based qHTS assay (AID 1963589). Further: nearly all actives have a fitted effect of over 35% in size. A digest of the protocol: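 Agonist-mode calcium-flux screen: compounds at 15 concentrations, three independent runs, were pin-transferred onto dye-loaded human CHRM1-CHO cells. Fluorescence was then recorded kinetically every second over minutes.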

Assay [19] in a line: p53 small molecule agonists, cell-based qHTS assay (AID 1963582; active means well fitted activation curve with a large enough effect in the signal ratio in the repeat runs, not every such curve was filed as active; the % refers to the signal ratio). A digest of the protocol:
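Read-out is beta-lactamase FRET fluorescence after 2 h at room temperature with LiveBLAzer B/G substrate. p53 response element-bla cells were treated 16 h at 37 C with compounds in DMSO, added 5 h after seeding.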
On the % scale 0 is the no-effect control and ±100 the full control effect.

Sequence of D(2) dopamine receptor (Homo sapiens) (P14416 whole entry, looked up): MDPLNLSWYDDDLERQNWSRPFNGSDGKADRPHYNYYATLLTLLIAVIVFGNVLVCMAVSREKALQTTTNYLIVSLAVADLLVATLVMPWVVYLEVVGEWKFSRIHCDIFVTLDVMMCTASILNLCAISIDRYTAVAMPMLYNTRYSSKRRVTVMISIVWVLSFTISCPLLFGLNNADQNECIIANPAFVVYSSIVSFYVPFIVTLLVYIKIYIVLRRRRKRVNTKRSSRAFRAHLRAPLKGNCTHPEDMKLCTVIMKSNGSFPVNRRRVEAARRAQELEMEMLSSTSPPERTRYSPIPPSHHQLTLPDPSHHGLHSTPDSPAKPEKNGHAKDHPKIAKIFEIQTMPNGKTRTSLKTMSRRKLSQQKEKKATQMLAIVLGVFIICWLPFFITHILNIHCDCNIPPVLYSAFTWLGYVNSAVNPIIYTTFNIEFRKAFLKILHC
Sequence of KiSS-1 receptor (Homo sapiens) (Q969F8 whole entry, looked up): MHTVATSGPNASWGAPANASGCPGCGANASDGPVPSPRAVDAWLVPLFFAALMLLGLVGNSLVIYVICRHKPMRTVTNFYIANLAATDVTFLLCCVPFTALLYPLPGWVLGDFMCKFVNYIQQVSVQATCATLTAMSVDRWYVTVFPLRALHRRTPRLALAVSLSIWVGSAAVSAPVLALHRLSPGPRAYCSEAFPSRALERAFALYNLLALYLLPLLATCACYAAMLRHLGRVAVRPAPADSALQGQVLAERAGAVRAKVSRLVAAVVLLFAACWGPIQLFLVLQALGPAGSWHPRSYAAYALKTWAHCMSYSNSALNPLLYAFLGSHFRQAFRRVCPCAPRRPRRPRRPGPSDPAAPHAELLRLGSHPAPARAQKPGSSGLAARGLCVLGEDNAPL
Sequence of Beta-2 adrenergic receptor (Homo sapiens) (P07550 whole entry, looked up): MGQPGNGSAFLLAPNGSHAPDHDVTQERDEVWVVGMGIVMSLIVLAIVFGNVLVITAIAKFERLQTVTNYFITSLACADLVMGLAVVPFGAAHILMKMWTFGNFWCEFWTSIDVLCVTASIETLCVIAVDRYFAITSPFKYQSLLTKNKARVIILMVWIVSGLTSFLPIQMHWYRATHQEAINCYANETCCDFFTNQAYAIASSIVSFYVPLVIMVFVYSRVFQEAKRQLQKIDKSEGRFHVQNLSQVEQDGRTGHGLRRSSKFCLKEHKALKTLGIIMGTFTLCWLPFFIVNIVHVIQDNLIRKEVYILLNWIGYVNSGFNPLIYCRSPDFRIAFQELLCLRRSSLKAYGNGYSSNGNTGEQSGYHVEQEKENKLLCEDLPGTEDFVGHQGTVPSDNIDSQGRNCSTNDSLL
Sequence of Muscarinic acetylcholine receptor M1 (Homo sapiens) (P11229 whole entry, looked up): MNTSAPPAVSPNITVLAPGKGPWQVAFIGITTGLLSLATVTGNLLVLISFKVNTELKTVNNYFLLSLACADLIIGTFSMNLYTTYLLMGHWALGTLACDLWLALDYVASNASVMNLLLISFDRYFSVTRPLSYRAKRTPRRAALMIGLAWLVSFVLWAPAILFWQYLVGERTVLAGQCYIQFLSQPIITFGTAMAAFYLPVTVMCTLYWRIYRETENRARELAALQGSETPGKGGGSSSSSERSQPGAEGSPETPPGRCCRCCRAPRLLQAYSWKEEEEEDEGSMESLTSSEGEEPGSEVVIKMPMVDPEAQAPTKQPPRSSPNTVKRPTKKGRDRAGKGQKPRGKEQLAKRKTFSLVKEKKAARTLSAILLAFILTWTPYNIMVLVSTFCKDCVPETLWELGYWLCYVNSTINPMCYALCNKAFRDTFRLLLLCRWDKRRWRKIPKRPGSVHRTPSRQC
Sequence of 5-hydroxytryptamine receptor 2A (Homo sapiens) (P28223 whole entry, looked up): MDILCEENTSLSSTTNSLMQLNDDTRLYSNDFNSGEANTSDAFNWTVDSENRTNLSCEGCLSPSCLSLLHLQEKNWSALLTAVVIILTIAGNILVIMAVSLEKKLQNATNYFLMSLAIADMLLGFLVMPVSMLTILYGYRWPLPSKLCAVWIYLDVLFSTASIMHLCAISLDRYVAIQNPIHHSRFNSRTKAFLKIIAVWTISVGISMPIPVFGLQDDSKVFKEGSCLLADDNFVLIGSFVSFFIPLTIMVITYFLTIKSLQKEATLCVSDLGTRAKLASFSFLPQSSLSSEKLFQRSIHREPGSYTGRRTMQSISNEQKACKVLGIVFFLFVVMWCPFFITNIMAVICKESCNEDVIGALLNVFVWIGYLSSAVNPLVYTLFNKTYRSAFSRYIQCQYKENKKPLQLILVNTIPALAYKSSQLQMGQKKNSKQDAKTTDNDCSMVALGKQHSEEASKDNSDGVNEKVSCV

Take `CC[C@]1(O)CC[C@H]2[C@@H]3CCC4=CCCC[C@@H]4[C@H]3CC[C@@]21C`: the Potency result in assay [1], in assay [2], in assay [3], in assay [4], in assay [5] and in assay [6] was “inactive” each time. For the same compound, the Potency result in assay [7], in assay [8], in [9], in assay [10], in [11] and in [12] was “inactive” in each case.
Consider `Cc1cc2c3c(c1)C(c1ccccc1)=N[C@@H](NC(=O)c1ccncc1)C(=O)N3CC2`, for which the Potency result in assay [1], in assay [2], in assay [3], in [4], in [13] and in assay [14] was “inactive” in each case. Also, the Potency entry in [6], in [15], in assay [16], in assay [17], in assay [18] and in assay [10] was “inactive” each time.
For `Oc1ccc(Cl)c(Cl)c1Cl`, the Potency entry in assay [1], in assay [2], in assay [3], in assay [4], in [5] and in assay [13] was “inactive” throughout. Moreover, the Potency result in assay [6], in assay [7], in [19], in assay [15], in assay [16] and in [18] was “inactive” each time. Further, the Potency entry in assay [9], in assay [10], in assay [11] and in assay [12] was “inactive” throughout.
For `CCC1(C2=NCCN2)Cc2ccccc2O1` (stereo not drawn), the Potency entry in [1], in assay [2], in [3], in [4], in assay [14] and in assay [6] was “inactive” each time. Further, the Potency result in [7], in [15], in assay [16], in [17], in assay [18] and in assay [8] was “inactive” throughout. Besides, the Potency result in assay [9], in assay [10] and in [12] was “inactive” in each case.
As to `CC(C)O.CC(C)O.OCCN(CCO)CCO.OCCN(CCO)CCO.[Ti]`, the Potency entry in [1], in assay [2], in [3], in [4], in assay [14] and in [6] was “inactive” in each case. Besides, the Potency result in assay [7], in assay [15], in assay [16], in [17], in assay [8] and in assay [9] was “inactive” throughout. Also, the Potency entry in [10], in assay [11] and in [12] was “inactive” in each case.
On to `C[CH2][Hg][N]1C(=O)C2C(C1=O)C1(Cl)C(Cl)=C(Cl)C2(Cl)C1(Cl)Cl` (stereo not drawn), for which the Potency in assay [1] was 5.17 µM (active); in assay [2], 2.91 µM (active); in [16], 10.4 µM (active). Moreover, the activation was 13.3% [at 15.8 µM] in [3], -0.0279% [at 11.8 µM] in assay [4], -12.1% [at 13.5 µM] in assay [5] and -6.79% [at 13.6 µM] in assay [13]. Further, the activity, negative = inhibition was 14.2% [at 12.7 µM] in [15] and -14.4% [at 12.6 µM] in assay [17]. The activity change, negative = inhibition is -18.8% [at 19 µM] in [10] and 2.84% [at 18.9 µM] in [12].
Turning to `CC(C)(N)Cc1ccc(Cl)cc1`, the Potency result in [1], in assay [2], in assay [3], in assay [4], in [6] and in assay [7] was “inactive” throughout. Besides, the Potency entry in assay [18], in assay [8], in assay [9], in [10], in assay [11] and in [12] was “inactive” each time.

For the origin of these results see PubChem BioAssay (Tox21).
